M18AAP inhibitor: blocks P. falciparum M18 aspartyl aminopeptidase; recombinant PfM18AAP, H-Glu-NHMec fluorogenic cleavage; inhibition, % at 7.35 µM; actives 1.2% (n = 290,000); AID 1822;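 active = inhibition above the campaign mean inhibition over all tested compounds plus 3 SD, cut at about 28% in these data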;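 also: 0% = plate median of test compound wells and 100% = 2 mM ZnCl2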
Mot1-301 SUMO: blocks SUMOylation pathway, rescuing yeast Mot1-301 growth; S. cerevisiae Mot1-301 growth rescue, ATP luminescence, 38.5C; percent above DMSO median, 100 means doubled; growth rescue, % at 18.8 µM; actives 1% (n = 320,000); AID 2716;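 active = every valid replicate shows activation above 250% relative to neutral control wells; inactive = the rest, any valid replicate at or below 250%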;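 also: OY570 slx delta 5 strain wells were the positive control but not used for scaling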
HIF act: HIF pathway transcriptional activation. U2OS HRE-luciferase reporter, luminescence; normalized: DMSO 0%, desferrioxamine 100%. activation, % at 7.5 µM (by protocol). actives 0.32% (n = 300,000);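 active = mean activation of at least 10% of the iron chelator positive control signal, with at least half of replicates also reaching 10%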
ALR inh: human ALR oxidase inhibition via reduced H2O2; actives 3.8% (n = 290,000); P55789; purified ALR, DTT oxidation, H2O2 HRP-luminol luminescence; inhibition, % (concentration not given with the values); AID 485317;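 active = mean replicate inhibition above about 79%, with every replicate also reaching it, limit read from the data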
Target sequence (P55789 whole entry, looked up): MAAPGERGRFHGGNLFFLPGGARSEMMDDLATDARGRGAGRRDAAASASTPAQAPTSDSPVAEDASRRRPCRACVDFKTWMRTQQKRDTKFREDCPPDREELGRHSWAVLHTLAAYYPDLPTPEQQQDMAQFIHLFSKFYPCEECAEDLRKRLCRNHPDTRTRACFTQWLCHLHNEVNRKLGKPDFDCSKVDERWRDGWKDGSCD
* hit, by the source's call; ? = inconclusive; · = not tested or not shown. A selection: hits, their analogues and other compounds. The true share with any hit is near 5.3%.

SMILES	M18AAP inhibitor	Mot1-301 SUMO	HIF act	ALR inh
CN1CCN(C(=O)CN(Cc2ccc(Cl)cc2)S(C)(=O)=O)CC1	-1	16	·	-10
COc1cccc(NC(=S)NNC(=O)C(C)n2nc(C)c([N+](=O)[O-])c2C)c1 (configuration not stated)	17	23	0	84*
CC1Cc2nc(SCC(=O)OCc3ccccc3)n(C)c(=O)c2S1 (configuration not stated)	5	-13	0	99*
CNc1sc(C(=O)c2ccccc2F)c(N)c1-c1nc2ccccc2s1	1	-6	2	91*
COc1ccc(N(CC(=O)N2CCOCC2)S(C)(=O)=O)cc1OC	-5	4	-3	-5
Cc1cc(=O)[nH]c(SCc2ccccc2)n1	-17	-8	-18	0
C/C(=N\Nc1ccc([N+](=O)[O-])cc1)c1ccc(O)cc1	1	337*	5	99*
Cc1nc(Sc2ccc(Br)cc2)c(C#N)c(C)c1[N+](=O)[O-]	4	7	0	-5
COc1ccc2c3c([nH]c2c1)C(C)N(CCC(=O)NN)CC3 (configuration not stated)	8	16	1	59
Cc1cc(N2CCCCCC2)nc2ccc(F)cc12	-1	0	·	-5
Cc1nc2ccccc2nc1N1CCCCC1	-3	·	·	·
COc1cc(N/N=C/c2ccc(N(C)C)cc2)ncn1	10	-21	-1	·
CCOc1ccc(C(=O)CCC(=O)N2CCN(c3ccc(O)cc3)CC2)cc1	·	72	·	?
CCCC(=O)C1=C(c2ccccc2)C(C#N)(C#N)C(C#N)=C1N	8	51	0	99*
COc1cccc(SCc2noc(C(=O)NCCC(C)C)c2C(=O)NCCC(C)C)c1	·	-1	0	61
O=C(O)c1ccccc1C(=O)Nc1ccc(Oc2ccc3ccccc3c2)cc1	-6	261	0	99*
Cc1c(NC(C)C)c(=O)n(-c2ccccc2)n1C	·	14	·	97*
COCC(=O)OCC(=O)Nc1ccccc1-c1ccccc1	-5	8	0	-3
C=C(C)COc1ccc(-c2ncncc2-c2ccccc2)c(O)c1	-7	-4	0	3
NC(=O)c1c(NC(=O)c2ccc(N3C(=O)CCC3=O)cc2)sc2c1CCCC2	·	4	·	93*
O=C(COc1cccnc1[N+](=O)[O-])c1ccc(Cl)s1	32*	-12	0	-12
Cc1ccn2c(NC3CCCCC3)c(C)nc2c1	3	-8	0	95*
Fc1ccc(CSc2nnc(-c3cnccn3)n2Cc2ccco2)cc1	-16	0	0	87*
COc1cc(/C=C2/C(=O)N(c3ccc(Br)cc3)N=C2C)cc([N+](=O)[O-])c1O	6	8	1	-9
Cc1c(Cl)cccc1NC(=S)Nc1ccc2[nH]c(=O)[nH]c2c1	8	1	-1	95*
SMILES	M18AAP inhibitor	Mot1-301 SUMO	HIF act	ALR inh
CCn1c(C)nc2cc(C(=O)NNS(=O)(=O)c3ccc(C)c(C)c3)ccc21	8	-8	0	81*
Cc1cc(C(=O)N2CCN(c3ccccc3O)CC2)c(C)o1	·	-8	1	98*
O=S1(=O)CC=C(CSC(=S)NC2CCS(=O)(=O)C2)C1 (configuration not stated)	-6	-9	0	99*
CCn1c(SCC(=O)NCCc2ccccc2)nc2sc3c(c2c1=O)CCN(C)C3	16	-25	·	·
COc1cc(/C=N\NC(=O)c2c(C)nc3cc(C)ccn23)ccc1O	2	110	0	97*
CCCCNC(=O)CSc1nc(CCC)nc2ccccc12	2	-5	1	-7
CC(=O)OCc1nc2ccccc2s1	4	9	4	-6
CCOC(=O)C1CCCN(C(=O)C2CCC(CNS(=O)(=O)c3ccc(NC(C)=O)cc3)CC2)C1 (configuration not stated)	-12	282*	-7	-18
NC(=O)C1CCN(c2nc(-c3cccs3)cs2)CC1	·	-3	·	1
O=C(C1=C[C@H](c2ccc(Br)cc2)C[C@H](OCCCCO)O1)N1CCN(Cc2ccccc2)CC1	-2	-6	0	-8
Cc1ccc(/C=N/n2c(-c3cccnc3)n[nH]c2=S)s1	19	-4	-36	76*
CC(=O)Nc1ccc(N2CCN(C(C)=O)CC2)cc1	-2	1	-2	7
Clc1ccc(-n2nnc(-c3nccs3)n2)cc1Cl	5	330*	1	92*
CCOC(=O)N1CCC(NC(=O)CSCc2nc(-c3ccc(OC)c(OC)c3)oc2C)CC1	-2	-11	0	98*
Cc1cccc(NC(=O)CCCCC(=O)Nc2cccc(C)c2)c1	·	-4	0	-14
O=C(NCCN1CCOCC1)c1ccccc1N1C(=O)[C@@H]2Cc3c([nH]c4ccccc34)C(c3ccccc3)N2C1=O (some centres not stated)	-3	17	0	99*
CN(C)c1ccc(-c2n[nH]c(=S)n2-c2ccccc2)cc1	13	13	-1	95*
Cc1ccc(-c2nc(-c3ccc(Cl)cc3)sc2CC(=O)O)c(C)c1	-2	·	2	99*
Cc1cc(C)c(C)c(S(=O)(=O)NCC(=O)NCC2CCCCC2)c1C	-3	-11	-3	2
COc1ccccc1N1C(=O)c2ccccc2NC1c1cc(OC)c(OC)c(OC)c1 (configuration not stated)	1	-5	-1	-22
COc1cc(SC#N)ccc1N=Cc1c(C)[nH]n(-c2ccc(Cl)cc2)c1=O	-10	-5	0	66
Cc1ccc(N(CC(=O)NC2CCCCC2)C(=O)CCCC(=O)Nc2ccccn2)cc1	4	5	0	·
CCOC(=O)Cc1c(C)nc(SC)[nH]c1=O	1	-1	0	0
Cc1ccc(-c2n[nH]c(=S)n2/N=C/c2c(C)[nH]n(-c3ccccc3)c2=O)cc1	21	-14	0	98*
CCOc1cc2[nH]c(=S)n(CCCN(CC)CC)c(=O)c2cc1OCC	1	25	0	?
SMILES	M18AAP inhibitor	Mot1-301 SUMO	HIF act	ALR inh
COc1ccc(OC)c(-c2csc(CCn3nc(C)cc3C)n2)c1	5	491	·	·
COc1cc(/C=N/NC(=O)c2cc3c(ccc4ccccc43)o2)cc(OC)c1O	32*	46	1	-13
N=c1sccn1CC(=O)Nc1cc(S(=O)(=O)N2CCCCC2)ccc1Cl	3	22	0	-8
Cc1c(CCC(=O)NCCCN2CCCC2=O)c(=O)oc2c(C)c(O)ccc12	4	-5	0	·
COC(=O)c1c(N)sc(C(=O)N2CCOCC2)c1C	-6	7	0	14
CC(C)Nc1nc(NC(C)C)nc(Oc2ccc(/C=N/O)cc2)n1	-9	15	-1	·
Cc1ccc(-c2csc(NC(=O)/C=C/c3ccco3)c2C(=O)O)cc1	1	17	2	97*
CC(=O)Nc1ccc(S(=O)(=O)N2CCN=C2SCc2ccc([N+](=O)[O-])cc2)cc1	2	-8	0	99*
Cn1ccnc1SCC(=O)Nc1cc(S(=O)(=O)N2CCOCC2)ccc1Cl	1	23	0	98*
Cc1[nH]c2ccccc2c1/C=C(\C#N)S(=O)(=O)c1ccccc1	1	-10	0	97*
COc1cc(CNn2c(C)n[nH]c2=S)cc(Cl)c1OCc1ccccc1	-3	279	-1	56
